In all, about 420,000 compounds went through this assay and about 50,000 (12%) were called active. Where a call stands in place of a potency, no number is given. About 26% were inconclusive and are not listed. This is one part of a sample in which actives are shown more often than they occur. Calls follow the shape of the dose curve; as a rule, active = well fitted inhibition curve with a large enough effect; inconclusive = small, poorly fitted or top-dose-only effect; inactive = flat fitted curve, though single readings scatter.
Potency is read from the fitted curve at half-maximal effect.

This test can be described thus: qHTS for Inhibitors of human tyrosyl-DNA phosphodiesterase 1 (TDP1): qHTS in cells in presence of CPT. Also: nearly all actives have a fitted effect of over 55% in size. The following applies: chicken DT40 Tdp1-/-;hTDP1 cells + 20 nM CPT, ATP luminescence, 48 h; series mostly up to 46.2 µM. The source says: Human tyrosyl-DNA phosphodiesterase 1 (TDP1) is a novel repair gene, and we propose to use it as a new target for anticancer drug development. TDP1 is not an essential protein, but under treatment with topoisomerase I poison (camptothecin: CPT), TDP1 works as a critical factor for cell survival. To directly identify novel TDP1 inhibitors active in a cellular environment, we have knocked-out the Tdp1 gene in chicken DT40 cells (Tdp1-/-) and generated a complemented counterpart cells that contains a stable transfection of the human TDP1 gene (Tdp1-/-;hTDP1 cells). For the primary screen, Tdp1-/-;hTDP1 cells will be exposed to small molecules in the presence or absence of CPT, and their growth kinetics will be evaluated after 48 hours by measuring ATP activity. […] The hit compounds will then be evaluated in the presence or absence of CPT using Tdp1-/- cells. […] In tertiary assays, biochemical gel-based assays will be used to assess whether the hit compounds specifically target TDP1. To this end, we have screened this cell line against the MLSMR in two primary screens. In one screen we add CPT and in the other we screen in the absence of CPT; this AID represents the screen where CPT was present. NIH Chemical Genomics Center [NCGC] NIH Molecular Libraries Probe Centers Network [MLPCN] MLPCN Grant: MH095538 Assay Submitter (PI): Yves Pommier, NCI
DT40-hTDP1 cells with 20 nM Camptothecin (add 20 microL of 1 mM CPT stock in 1 L of cell culture medium) were dispensed at 400 cells/5microL/well in tissue culture treated 1536-well white wall/solid bottom assay plates (Greiner Bio-One North America, NC, U.S.A.) using a Multidrop Combi 8 channel dispenser (Thermo Fisher, Waltham, MA, USA). 23 nL compounds and controls were transferred using the pin tool (Kalypsys, San Diego, CA, USA) to the assay plates. The assay plates were then incubated at 37 masculineC for a minimum 48 hr. Three microL of Cell Titer Glo solution was added to the plates and incubated at RT in dark for 30 min. Luminescence was read using ViewLux (Perkin Elmer) with 1 sec exposure slow speed, high gain and 2x binning.
For orientation: qHTS replaces the single test concentration by a dilution series.
On to `COc1ccccc1-c1cc(C(F)(F)F)nc(S(=O)(=O)CCCC(=O)Nc2ccc(F)cc2F)n1`, for which the Potency was 5.17 µM (active). Take `Cc1ccsc1C(=O)NCCc1ccco1`: the Potency result was “inactive”. For `Cc1noc(C)c1C(=O)N1CCOCC1`, the Potency entry was “inactive”. As to `Cc1cc(OCC(=O)NC2CCN(C)CC2)ccc1[N+](=O)[O-]`, the Potency entry is “inactive”. As to `COc1ccccc1N1CCC(N2CCN(CC(C)(C)C)C(CCO)C2)CC1` (centres undefined), the Potency entry was “inactive”. Regarding `COc1cc(C(=O)N2CCN(C3CCC(C)CC3)CC2)cc(OC)c1OC` (centres undefined), the Potency entry is “inactive”. `COC(=O)c1ccc(NC(=O)c2cccc3c2C(=O)N(C2CCCCC2)C3)cc1`: the Potency entry is “inactive”. The value for `O=C(O)C1=C[C@H](c2cccs2)C[C@H](OCCCCO)O1` was “inactive”. With `COc1ccccc1CCNC(=O)CN1C(=O)NC2(CCCC2)C1=O`, the Potency result was “inactive”.

On to `CCCn1c(C)cc(-c2csc(NC(=O)CCc3nc4ccccc4c(=O)[nH]3)n2)c1C`, for which the Potency is 23.1 µM (active). The value for `CC(=O)c1c(OCC(=O)N(C)C2CCCCC2)ccc2c(C)cc(=O)oc12` was “inactive”; that for `CCOC(=O)CC1C(=O)NCCN1c1nc2c(C)cccn2c(=O)c1/C=C1\SC(=S)N(C(C)CC)C1=O` (centres undefined) was 16.4 µM (active). Turning to `CC(C)Cc1oc(C(=O)O)cc1CN`, the Potency result is “inactive”.

Consider `COC(=O)[C@@H]1CCCN1C(=O)c1cc(COc2cccc3cccnc23)on1`, for which the Potency result is “inactive”. The value for `O=C(Nc1ccnn1C1CCN(Cc2cccc(OCCO)c2)CC1)C1CCCC1` was “inactive”; that for `CCCCn1c(N)c(N(CCOC)C(=O)c2cccc(S(=O)(=O)N(C)c3ccccc3)c2)c(=O)[nH]c1=O` was “inactive”. Turning to `O=C(NCc1ccc2c(c1)OCO2)c1cc(F)c(F)cc1Cl`, the Potency result was “inactive”. Regarding `Cc1cccc(-n2ccnc2SCC(=O)Nc2cccc3ccccc23)c1C`, the Potency is 23.1 µM (active). The value for `Cc1nn(C)c(C)c1S(=O)(=O)N1CCC(CO)(Cc2ccc(Cl)cc2)CC1` was “inactive”; that for `CC(OC(=O)c1cc2ccccc2[nH]1)C(=O)N(C)c1ccccc1` (centres undefined) was “inactive”.

On to `Cc1cc(NC(=O)c2cc3ccccc3o2)no1`, for which the Potency entry is “inactive”. The value for `Cc1ccc(N(CC(=O)NCC2CCCO2)C(=O)CNS(=O)(=O)c2ccc(Cl)cc2)cc1` (centres undefined) was “inactive”. As for `Cc1ccc2c(c1)N(CC(=O)NCCCN1CCCCC1)C(=O)c1cccnc1O2`, the Potency result is “inactive”. As to `COc1ccc(C)cc1N(CC(=O)N1CCCC1)S(=O)(=O)c1ccccc1`, the Potency result is “inactive”. The value for `COc1cccc(-n2c(N)cc(=O)nc2SCC(=O)Nc2cc(C)on2)c1` was “inactive”; that for `O=C(COc1ccc(Cl)cc1)NCCC1=CCCCC1` was “inactive”; that for `O=C(CSc1nc2[nH]c(=O)[nH]c(=O)c2s1)Nc1cccc(F)c1` was “inactive”. With `CCOc1ccc(NC(=O)Cn2cc(C(=O)c3ccc(C)cc3)c(=O)c3cc4c(cc32)OCCO4)cc1`, the Potency result is “inactive”. As for `COc1ccc(CCNC(=O)c2ccc3c(c2)sc2nc(-c4ccc(C)cc4)cn23)cc1OC`, the Potency was 6.51 µM (active).

The values are drawn from PubChem BioAssay AID686979 (National Center for Advancing Translational Sciences (NCATS), 2013).
